# Experimental data from the supplement of paper PMC3545927.
# Some of the results follow. No count for the full screen is at hand.
# Molecular target: furin, P09958
# Assay: furin cleavage Z-score vs untreated control; higher = more cleavage, active = 3.5 or more, inactive = 1 or less, 8 variable residues between constant flanks
# In short: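 Furin cleavage was scored on 8-mer peptides joined to a cDNA oligonucleotide and bound to magnetic beads at the N-terminus. Digestion with purified furin (1:10 enzyme:substrate, 0.01 ml, 50 mM HEPES pH 7.5, CaCl2, NaCl) lasted 7.5, 15 or 30 min. Freed DNA was tagged with adapters by PCR, sequenced and counted; the cleavage Z-score is the lowess-adjusted log count versus furin-free reactions, scaled by median absolute deviation.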
# furin, P09958, sequence (P09958 whole entry): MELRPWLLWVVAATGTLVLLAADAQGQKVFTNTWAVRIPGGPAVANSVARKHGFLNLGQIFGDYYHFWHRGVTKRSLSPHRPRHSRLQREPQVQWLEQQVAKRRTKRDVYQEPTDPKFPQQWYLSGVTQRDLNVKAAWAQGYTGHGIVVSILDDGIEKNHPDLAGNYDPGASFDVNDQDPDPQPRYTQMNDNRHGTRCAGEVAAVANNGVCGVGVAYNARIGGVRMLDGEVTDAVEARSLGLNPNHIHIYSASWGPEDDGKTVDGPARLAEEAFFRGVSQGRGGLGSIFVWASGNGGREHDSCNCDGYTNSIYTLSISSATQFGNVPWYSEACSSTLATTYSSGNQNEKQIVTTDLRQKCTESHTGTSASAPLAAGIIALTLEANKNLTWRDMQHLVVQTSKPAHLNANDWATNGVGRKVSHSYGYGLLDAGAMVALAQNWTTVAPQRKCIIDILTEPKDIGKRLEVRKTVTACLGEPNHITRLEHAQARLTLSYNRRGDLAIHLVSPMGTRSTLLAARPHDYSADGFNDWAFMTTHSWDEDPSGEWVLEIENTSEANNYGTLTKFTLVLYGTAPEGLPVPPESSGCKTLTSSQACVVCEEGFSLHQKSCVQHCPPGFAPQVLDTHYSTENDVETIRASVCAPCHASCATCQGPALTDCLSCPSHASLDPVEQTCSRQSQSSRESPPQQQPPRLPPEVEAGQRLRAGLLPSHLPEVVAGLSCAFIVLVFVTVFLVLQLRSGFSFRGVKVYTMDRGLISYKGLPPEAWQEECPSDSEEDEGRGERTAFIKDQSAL
Sequence,furin cleavage Z-score (7.5 min),furin cleavage Z-score (15 min),furin cleavage Z-score (30 min)
CARANRIVNAAGNASASA [FS-2392],0.0348 (inactive),-1.24 (inactive),-1.84 (inactive)
CATFWAKHMWAGNASASA [HC1040],0.313 (inactive),-0.474 (inactive),0.00738 (inactive)
CARLRRILEVAGNASASA [FS-2433],-1.97 (inactive),-0.173 (inactive),0.88 (inactive)
CARLHRFDSQAGNASASA [FS-2569],-0.521 (inactive),0.134 (inactive),0.911 (inactive)
CARLRRTMLVAGNASASA [FS-2996],0.457 (inactive),-0.166 (inactive),0.463 (inactive)
CARLRRRASQAGNASASA [FS-2995],2.66,4.61 (active),4.94 (active)
CARLRRASWVAGNASASA [FS-3197],1.44,1.96,4.56 (active)
CASAPPGDPPAGNASASA [HC1544],-0.56 (inactive),-0.28 (inactive),-0.205 (inactive)
CAQARRFRRSAGNASASA [FS-844],14.3 (active),14.1 (active),9.61 (active)
CAALGLERRSAGNASASA [FS-1444],-0.628 (inactive),-0.614 (inactive),0.553 (inactive)
CAAPRRPRRPAGNASASA [FS-116],0.169 (inactive),0.142 (inactive),0.528 (inactive)
CAAPRRFRRSAGNASASA [FS-399],9.1 (active),8.32 (active),8.51 (active)
CAFVQRFRRSAGNASASA [FS-236],11.9 (active),11.2 (active),9.2 (active)
CAAPERERRSAGNASASA [FS-215],8.78 (active),11.7 (active),7.74 (active)
CADEEVVTSTAGNASASA [HC2292],1.62,0.883 (inactive),1.1
CATTPCSGSPAGNASASA [HC1939],0.991 (inactive),-1.49 (inactive),0.61 (inactive)
CAEVSCHRPSAGNASASA [HC2357],0.821 (inactive),0.257 (inactive),-0.805 (inactive)

Sequence,furin cleavage Z-score (7.5 min),furin cleavage Z-score (15 min),furin cleavage Z-score (30 min)
CAVVCCSMDYAGNASASA [HC2071],-0.0968 (inactive),0.0602 (inactive),-0.172 (inactive)
CATTECSGSWAGNASASA [HC1872],-0.691 (inactive),-0.533 (inactive),-0.721 (inactive)
CANNHVYRRSAGNASASA [FS-834],2.73,4.48 (active),3.35
CAMEECSNHLAGNASASA [HC1741],-0.217 (inactive),1.15,0.956 (inactive)
CAACARKFRDAGNASASA [FS-1],0.95 (inactive),-0.474 (inactive),-0.446 (inactive)
CAALIRKLRDAGNASASA [FS-1303],10.1 (active),10.2 (active),7.71 (active)
CAALARKMIGAGNASASA [HC622],-0.391 (inactive),-0.298 (inactive),-0.269 (inactive)
CAALARSHRDAGNASASA [FS-1183],3.5 (active),2.5,3.98 (active)
CAEMEVPCHRAGNASASA [HC2446],1.88,3.24,0.262 (inactive)
CAGKARARRTAGNASASA [FS-782],7.77 (active),7.95 (active),6.06 (active)
CAAPTRARRTAGNASASA [FS-1111],9.32 (active),8.24 (active),6.87 (active)
CAELTPAETTAGNASASA [HC925],-0.725 (inactive),0.302 (inactive),-0.347 (inactive)
CAKPTLHGPTAGNASASA [HC968],0.718 (inactive),0.412 (inactive),-0.00703 (inactive)
CAVLVLNPSVAGNASASA [HC786],1.78,-1.12 (inactive),0.0915 (inactive)
CAEVVTQTWVAGNASASA [HC159],-0.939 (inactive),1.5,1.45
CAMEETSQHLAGNASASA [HC16],0.191 (inactive),1.87,1.08
